# MsrA inhibitor – bovine MsrA enzyme inhibitors, primary screen, biochemical, absorbance, HTS | 360,000 tested, 0.75% active | inhibition, % at 15.5 µM | purified bovine MsrA, absorbance read-out | AID 651718, 2012 | Methionine sulfoxide reductase A (Bos taurus); in the data active = inhibition above about 4.5%;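 also: 0% = vehicle wells with enzyme and 100% = reference inhibitor wells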
# MsrA act – bovine MsrA enzyme activators, primary screen, biochemical, absorbance, HTS; Methionine sulfoxide reductase A (Bos taurus); purified bovine MsrA, absorbance read-out; activation, % at 10.6 µM; 360,000 tested, 0.3% active; AID 602163, 2012; in the data active = activation above about 7.5%;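 also: 0% = vehicle and 100% = reference activator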
# 14-3-3 Bad inh – inhibitors of 14-3-3 zeta/Bad binding, primary screen, biochemical, TR-FRET, bovine 14-3-3 zeta | 14-3-3 protein zeta/delta (Bos taurus), P63103 | TR-FRET 14-3-3zeta/Dy647-pBad peptide displacement, 1 h | inhibition, % at 21.7 µM | 220,000 tested, 0.71% active | AID 781, 2007;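 active = inhibition above about 70%, limit read from the data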;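 also: 0% = full 14-3-3 plus peptide FRET controls and 100% = background without 14-3-3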
# Target sequence (P63103 whole entry, looked up): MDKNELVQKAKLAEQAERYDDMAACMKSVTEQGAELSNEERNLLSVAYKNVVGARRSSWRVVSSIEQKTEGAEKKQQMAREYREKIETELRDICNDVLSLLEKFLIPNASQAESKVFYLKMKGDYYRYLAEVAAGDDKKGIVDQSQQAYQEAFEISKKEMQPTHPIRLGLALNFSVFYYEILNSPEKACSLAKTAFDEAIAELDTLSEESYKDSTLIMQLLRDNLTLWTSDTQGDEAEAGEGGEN
# p-CIP stab down – p/CIP-EGFP fusion destabilizers, primary screen, fluorescence, F442A cells; Q05BA5; 16 h; decrease of EGFP signal, % at 10 µM; 290,000 tested, 0.01% active;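 active = EGFP signal decrease of at least 30% at 10 µM or well 3 SD below plate mean, unless failing retest; inactive = the rest, including hits failing retest or dose response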
# The depositor's hits bear a star; nt = no result given; ! = not confirmed by another sample; [ ] = dose if it differs, or a comment. Hits are enriched below; roughly 1.4% of the tested compounds scored in any of these assays.
SMILES,MsrA inhibitor,MsrA act,14-3-3 Bad inh,p-CIP stab down
COc1ccccc1N1CCN(C(=O)CNC(=O)c2ccc(Cl)cc2Cl)CC1,0,-3,nt,-10
COc1ccc(CN2CCN(C(=O)c3ccco3)CC2)cc1OCc1ccccc1,0,-7,84*,-7
CCC(=O)N(C1=C(NC(C)C)C(=O)c2ccccc2C1=O)C(C)C,1,-8,-14,-3
CCOc1cc(/C=N/NC(N)=O)ccc1OC(=O)c1ccc(C)cc1,nt,nt,17,6
COC(=O)Nc1ccc2c(c1)N(C(=O)CCN1CCN3CCCC3C1)c1ccccc1CC2 (stereo not drawn),0,-2,72*!,-7
CC(=O)c1cnc(Nc2ccccc2)s1,5,-2,5,3
Cc1nc(Nc2ccc3c(c2)OCCO3)c2oc3ccccc3c2n1,2,-11,73*,0
COc1ccc(C2C3=C(CC(c4ccco4)CC3=O)Nc3ccccc3N2C(C)=O)cc1 (stereo not drawn),5.3*,-4,0,-6
c1ccc2c(c1)oc1c(Nc3ccc4c(c3)OCCO4)ncnc12,0,-4,76*[fluorescence artefact?],1
O=C(O)/C=C/C(=O)Nc1ccc(NC(=O)c2ccccc2)c(Cl)c1,0,-13,96*,-4
Cc1nc(-c2ccccc2)cn(O)c1=O,0,-14,72*,2
Nc1ccc(N)c(C(=O)O)c1,nt,-5,96*,nt
CCC(C)Nc1nc(-c2ccc3c(c2)NC(=O)CO3)cs1 (stereo not drawn),0,0,81*,0
CN(C)c1ccc(-c2nnc(-c3ccccc3F)o2)cc1,4.6*,4,nt,-12
COc1ccc(C(=O)N/C(=C\c2cccs2)c2nc3ccccc3[nH]2)cc1OC,6.0*,-4,4,4
CC(C)CC(c1nnnn1C(C)C)N1CCN(C(=O)c2ccco2)CC1 (stereo not drawn),0,-3,nt,nt
CSCC[C@H](NC(=O)Cc1c(C)c2cc3c4c(oc3cc2oc1=O)CCCC4)C(=O)O,2,-1,nt,7
COc1ccc(N/C(=N\c2nc(C)cc(C)n2)NC(C)=O)cc1OC,1,4,-8,2
O=C1ON=C(c2ccccc2)/C1=C/c1ccc(-c2ccccc2[N+](=O)[O-])o1,1,-3,22,-7
N#Cc1cccc(NCC(=O)Nc2ccc3c(c2)OCCO3)c1,0,-4,-9,14
O=C(Nc1ccc(O)c(-c2nc3ccccc3s2)c1)c1cc(=O)c2ccccc2o1,2,-6,76*,-7
Cc1nc(=O)c(-c2ccccc2)c(C)n1CCO,0,-11,14,-15
COCCn1c(C)cc(C2=NNC(=NC3CC3)SC2)c1C,2,-3,-9,9
CCN1CCN(CCNC(=O)c2ccc(/C=C3/Sc4ccccc4N(Cc4ccccc4C)C3=O)cc2)CC1,0,-3,70*,0
CC(Oc1ccc2c(c1)c1ccnc3c4ccccc4c(=O)n2c13)C(=O)NCCN1CCOCC1 (stereo not drawn),1,-13,nt,0
SMILES,MsrA inhibitor,MsrA act,14-3-3 Bad inh,p-CIP stab down
C[C@@H]1ON(C)[C@H]2C[C@H]3c4cc(N5CCCCC5)ccc4CCN3C[C@@H]12,-1,nt,nt,nt
CCN=C1NC(CCc2ccccc2)C(C(=O)OC)=C(C)N1Cc1ccc(C(F)(F)F)cc1 (stereo not drawn),0,nt,nt,nt
Oc1cccc(NC(=S)Nc2ccccc2)c1,0,-1,99*,-1
CCOC(=O)C1CCCCN1Cc1cccc(OC)c1OC (stereo not drawn),1,-5,76*,2
O=C(CN1C(=O)S/C(=C\C=C\c2ccccc2)C1=O)NC1CCS(=O)(=O)C1 (stereo not drawn),3,-7,nt,4
Cc1nc(C)c(C(=O)NCCC(c2ccccc2)c2ccccc2)o1,0,-2,92*,4
Fc1ccccc1COc1ccc(Br)cc1CNCc1cccnc1,-1,-1,37,-3
c1ccc(Cn2nnnc2C(c2cccs2)N2CCSCC2)cc1 (stereo not drawn),0,3,13,-4
Cc1ccc(C(=O)C2C(=O)c3ccccc3C2=O)cc1,1,-1,82*,-8
CCNC(=S)N/N=C1\C(=O)c2cccc3cccc1c23,1,6,-10,6
O=C(O)c1ccc2ncsc2c1,0,-3,82*,-2
CCOC(=O)CSc1nc2sc3c(c2c(=O)n1-c1ccc(C)cc1)CCN(C)C3,4.6*,-9,nt,-9

# Bioassay records: PubChem, several laboratories
